High-throughput results as filed in PubChem BioAssay.
Most compounds without a hit are left out; they make up all but 12% or so of the library.
Sm TGR block: blocks Schistosoma mansoni thioredoxin glutathione reductase; Potency, µM (series often up to 114 µM), actives largely listed as inhibitors; Q962Y6; 3% of 360,000 active; AID 485364; purified TGR, DTNB reduction, TNB absorbance 405 nm; further: nearly all actives have a fitted effect of over 60% in size
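First, TGR (20 nM dispensed) and NADPH were mixed with compound. Second, a 15 min room-temperature incubation followed. Third, further NADPH and then DTNB were added to start the reaction. Finally, TNB absorbance was monitored kinetically.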
Pf growth 96h: inhibits malaria parasite growth, 96 h | P. falciparum luciferase reporter growth, 96 h | AID 504834 | 6.9% of 320,000 active | Potency, µM (highest dose often 28.7 µM), usual class: inhibitors
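P. falciparum expressing integrated firefly luciferase, in erythrocytes at 2% hematocrit, 0.05% parasitemia, incubated with compounds 96 h at 37 C, 5% CO2. Growth inhibition read as loss of luminescence; two-generation exposure targets delayed-death apicoplast inhibitors.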
Pf growth 48h: P. falciparum growth inhibition at 48 hours (one generation) | P. falciparum luciferase growth in erythrocytes, 48 h | 5.9% of 310,000 active | AID 504832 | Potency, µM (top dose mostly 28.7 µM), actives largely listed as inhibitors
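Parasite viability was followed by luminescence of a genomically integrated firefly luciferase. Cultures held 0.1% parasitemia at 2% hematocrit (final), incubated under 5% CO2 at 37 C.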
SARS PLP yeast: inhibitors of SARS-CoV papain-like protease in yeast | S. cerevisiae expressing SARS-CoV PLpro, growth rescue | Potency, µM (titrated, usually from 32.9 µM), hits mostly activators | 0.19% of 330,000 active; calls by dose curve; further: nearly all actives have a fitted effect of over 55% in size
Hits are given with their value; . = inactive; ? = inconclusive; / = no result given; [ ] = dose if it differs, or a comment. Unless noted, the call rests on the fitted dose curve; in most records, active means well fitted curve in the direction sought with a large enough effect; inconclusive means small, poorly fitted or top-dose-only effect, or another doubt; inactive means no such curve, though single readings can be large; an effect the other way counts as inactive or inconclusive.

SMILES	Sm TGR block	Pf growth 96h	Pf growth 48h	SARS PLP yeast
N#CCN1CCN(CC(=O)c2ccc(Br)cc2)CC1	11.2µM	?	.	.
O=c1cc(CN2CCN(Cc3ccccc3)CC2)c2ccc(O)cc2o1	.	?	?	.
C#C[C@]1(OC(C)=O)CC[C@H]2[C@@H]3CCC4=C/C(=N/O)CC[C@@H]4[C@H]3CC[C@@]21CC	/	0.95µM	.	/
Cc1cc(N2CCN(C(=O)c3ccco3)CC2)n2ncnc2n1	.	.	.	.
O=C(c1ccco1)N1CCN(Cc2c(Cl)cccc2Cl)CC1	.	2.62µM	.	.
Cc1ccc(Cl)cc1N1CCN(C(=O)C2CCC(=O)N(C3CCCCCC3)C2)CC1 (configuration not stated)	.	?	12µM	.
C[C@@H](C(=O)NCC1CC1)[C@@H]1C[C@@]1(C)[C@@H](NC(=O)OCc1ccccc1)c1ccccc1	.	4.1µM	4.1µM	.
CNC1=CN(O)C(c2ccccc2)=c2cc(Cl)ccc2=N1	/	13.5µM	19µM	/
O=C(c1ccco1)N1CCN(Cc2csc(-c3ccccc3Cl)n2)CC1	50.1µM	.	.	.
CC(C)CN(C(=O)COC(=O)CSc1ccc([N+](=O)[O-])cc1)C1CCS(=O)(=O)C1 (configuration not stated)	.	.	.	.
CCN(CC)C(=O)CSc1nc2c(sc(=S)n2-c2ccccc2)c(=O)n1-c1ccccc1OC	.	.	8.3µM	.
CN(C)c1cccc(C(=O)N(Cc2ccccc2)Cc2ccccc2)c1	.	10µM	.	.
CN1C(C)(C)CC(=NOC(=O)c2ccccc2)CC1(C)C	.	10µM	.	.
COC(=O)C1=C(O)/C(=C\c2cc(C)n(-c3ccccc3F)c2C)N=C1C	25µM	.	?	.
O=C(CCN1CCN(c2ccccc2F)CC1)Nc1ccccc1F	.	.	.	?
Cc1cc(NC(=O)C(C)Oc2ccc(Cl)cc2Cl)n(-c2ccccc2)n1 (configuration not stated)	.	5.9µM	/	.
COC(=O)[C@H](Cc1ccccc1)N(Cc1ccccc1)S(=O)(=O)N(Cc1ccccc1)[C@@H](Cc1ccccc1)C(=O)OC	/	/	/	.
CCCCN(C)C(=O)Cn1c(=O)oc2cc(S(=O)(=O)N3CC(C)CC(C)C3)ccc21 (configuration not stated)	.	13µM	?	.
Cc1nc(Nc2ccncc2)c2oc3ccccc3c2n1	.	.[5.75 µM]	/	.
Cc1cccc(-n2c(O)c(/C=C3/C(c4ccccc4)=Nc4ccccc43)c(=O)[nH]c2=O)c1	.	12µM	10µM	.
O=C(c1ccco1)N1CCN(c2cc(C(F)(F)F)nc3ncnn23)CC1	.	13.1µM	.	.
CC(=O)N1CCCc2cc(S(=O)(=O)N3CCC(C(=O)Nc4cccc(Cl)c4C)CC3)ccc21	.	/	/	/
COc1ccc(C(=O)N2CCOC2CNC(=O)C(=O)NCCc2ccc(OC)c(OC)c2)cc1 (configuration not stated)	.	.	?	.
Cc1ccc(NC(=O)NC2C(NC(=O)Nc3ccc(C)cc3)N(C)C(=O)N2C)cc1 (configuration not stated)	.	/	.	.
CN(C)c1ccc(C(=O)c2ccccc2)cc1	.	.	/	.
SMILES	Sm TGR block	Pf growth 96h	Pf growth 48h	SARS PLP yeast
O=C(CCN1CCN(c2ccccc2)CC1)c1ccc(Br)cc1	.	.	.[0.00184 µM]	.
COC(=O)c1ccccc1NC(=O)Cn1c(=O)n(Cc2ccc(C(=O)NCc3ccc4c(c3)OCO4)cc2)c(=O)c2ccccc21	.	/	/	/
O=C1c2ccccc2-c2nnc(-c3ccccc3)cc21	.	?	2.6µM	.
CC1=CC(C)(C)[N+](C)(C)c2ccc(C)cc21	/	?	2.6µM	.
O=C(NCc1cccc(Cl)c1)C1CCC(=O)N(CC2CCCCC2)C1 (configuration not stated)	.	15µM	.	.
CCC1C/C(=C\c2cccnc2)C(=O)/C(=C/c2cccnc2)C1 (configuration not stated)	?	.	7.4µM	.
CCCCN(CC)C(=O)CCn1c(=O)c2cccn2c2cccnc21	.	/	/	/
C[C@@H](C(=O)NCCc1c[nH]c2ccccc12)[C@H]1C[C@]1(C)[C@H](NC(=O)OCc1ccccc1)c1ccccc1	.	9.3µM	13µM	.
CN1CCC(=O)N([C@H](CSc2ccc(Br)cc2)Cc2ccccc2)CC1	.	3.3µM	9.3µM	.
O=C(CN1C(=O)NC(c2ccc(F)cc2)C1=O)Nc1ccc2c(c1)OCCO2 (configuration not stated)	.	.	.	.
COc1ccc(C(=O)CN2CCN(c3ccc(F)cc3)CC2)cc1OC	35.5µM	.	.	.
CC1(C)CC(CCNS(=O)(=O)c2ccccc2)(c2ccccc2)CCO1 (configuration not stated)	.	.	.	.
COc1ccc(N2CCN(C(=O)c3cn(C4CCCCC4)c(=O)c4c3c3ccccc3n4C)CC2)cc1	.	/	/	/
C=C1CCN([C@H](C(=O)NCc2ccccc2)C(C)C)S(=O)(=O)c2ccccc21	.	11.7µM	?	.
Cc1ccc(NC(=O)CSc2nc(NS(=O)(=O)c3ccc(C)cc3)cc(=O)[nH]2)cc1	.	/	5.22µM	.
Cc1c(CN2CCc3c([nH]c4ccccc34)C2CC(C)C)cnn1C (configuration not stated)	.	.	.	.
COc1ccc(S(=O)(=O)c2c(Nc3ccccc3F)sc(C(=O)c3cccc(OC)c3)c2N)cc1	.	/	/	/
CC1CCc2c(sc3nnn(CC(=O)Nc4c(C(C)C)cccc4C(C)C)c(=O)c23)C1 (configuration not stated)	.	/	/	/
CCOC(=O)C1=C(CSc2nc3ccccc3s2)NC(=O)NC1c1ccc(OC)cc1 (configuration not stated)	.	?	.	.
COc1ccc2oc(-c3cccc(NC(=O)c4sc5c([N+](=O)[O-])cccc5c4Cl)c3)nc2c1	.	/	/	/
Cc1ccc(S(=O)(=O)/N=C(/Nc2ccc([N+](=O)[O-])cc2)c2ccccc2)cc1	.	.	.	.
O=C1/C(=C/c2cccnc2)CCC/C1=C\c1cccnc1	40µM	13µM	10µM	.
CCOC(=O)c1c(NC(=O)C2c3ccccc3Oc3ccccc32)sc(C(=O)N(CC)CC)c1C	.	0.93µM	1.5µM	.
Cc1nn(C(C)C(=O)NCCc2cccs2)c(=O)c2nn(-c3ccccc3)c(C)c12 (configuration not stated)	.	13µM	.	.
COc1ccc(CNC(=O)C(=O)NCC(c2ccco2)S(=O)(=O)c2ccc(Cl)cc2)cc1 (configuration not stated)	11.2µM	/	/	/
Cc1ccc(Cn2c(=O)c3ccccc3n3c(-c4cccc(O)c4)nnc23)cc1	.	/	/	/
CCc1cc2c(=O)[nH]c(N3CCCC3)nc2s1	.	.	.	.
O=[N+]([O-])c1ccc(NC(=S)N/C(=N/CS(=O)(=O)c2ccccc2)c2ccccc2)cc1	20µM	?	.	.
O=S(=O)(Nc1ccc(S(=O)(=O)N2CCCCCC2)cc1)c1cccs1	.	?	/	.
O=C1CCCc2[nH]c3cccc(/C(=C/c4ccccc4)c4ccccc4)c3c21	.	11.7µM	.	.
